Reference: the supplement of paper PMC11732987, “Enantioselective OTUD7B fragment discovery through chemoproteomics screening and high-throughput optimisation” (Communications Chemistry, 2025)

Experiments:
Assay in all cases: log2 ratio of Biotin-Ahx-Ub-VS probe labelling (fragment/DMSO); higher = less target engagement (more negative = stronger competition), active = hit call of the paper (q ≤ 0.05, log2 ratio ≤ -1)
Conditions in all cases: compound concentration: 200 uM; treatment time: 3 h
USP42 = target: T1, USP42 (UniProt Q9H9J4)
T1 sequence (whole entry): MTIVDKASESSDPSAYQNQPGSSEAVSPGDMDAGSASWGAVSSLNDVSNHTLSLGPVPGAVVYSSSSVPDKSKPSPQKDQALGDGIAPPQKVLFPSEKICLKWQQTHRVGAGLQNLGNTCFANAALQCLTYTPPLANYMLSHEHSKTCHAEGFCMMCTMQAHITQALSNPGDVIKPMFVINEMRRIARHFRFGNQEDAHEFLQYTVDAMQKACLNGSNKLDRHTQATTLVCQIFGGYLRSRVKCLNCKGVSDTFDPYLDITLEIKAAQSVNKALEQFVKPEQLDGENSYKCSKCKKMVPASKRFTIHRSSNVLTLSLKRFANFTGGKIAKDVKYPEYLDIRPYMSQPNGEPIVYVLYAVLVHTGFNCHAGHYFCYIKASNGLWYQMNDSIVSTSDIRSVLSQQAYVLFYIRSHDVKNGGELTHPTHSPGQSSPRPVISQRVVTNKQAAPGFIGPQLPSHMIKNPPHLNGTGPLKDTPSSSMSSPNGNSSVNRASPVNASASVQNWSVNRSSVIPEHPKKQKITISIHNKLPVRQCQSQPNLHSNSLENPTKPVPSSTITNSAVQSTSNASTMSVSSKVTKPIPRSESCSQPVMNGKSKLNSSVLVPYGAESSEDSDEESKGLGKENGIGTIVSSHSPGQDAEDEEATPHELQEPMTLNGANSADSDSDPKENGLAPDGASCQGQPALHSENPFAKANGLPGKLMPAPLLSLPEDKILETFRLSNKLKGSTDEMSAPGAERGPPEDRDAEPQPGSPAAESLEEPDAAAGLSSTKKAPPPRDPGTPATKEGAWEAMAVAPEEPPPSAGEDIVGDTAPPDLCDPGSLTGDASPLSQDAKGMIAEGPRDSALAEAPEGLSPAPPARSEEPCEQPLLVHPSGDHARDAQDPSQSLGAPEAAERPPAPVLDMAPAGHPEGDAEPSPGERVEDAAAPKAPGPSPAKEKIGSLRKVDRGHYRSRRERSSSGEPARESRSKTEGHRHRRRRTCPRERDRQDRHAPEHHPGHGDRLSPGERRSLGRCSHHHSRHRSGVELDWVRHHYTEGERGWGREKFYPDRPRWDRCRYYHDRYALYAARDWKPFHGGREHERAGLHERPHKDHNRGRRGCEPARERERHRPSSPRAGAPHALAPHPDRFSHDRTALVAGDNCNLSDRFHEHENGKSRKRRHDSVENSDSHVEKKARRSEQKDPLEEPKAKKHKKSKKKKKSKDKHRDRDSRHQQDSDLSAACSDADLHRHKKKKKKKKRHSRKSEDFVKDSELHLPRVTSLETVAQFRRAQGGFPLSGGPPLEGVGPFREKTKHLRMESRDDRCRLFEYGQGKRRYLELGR
Procedure, shortened: (§1)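 HEK293T lysate (495 µg per sample, in Tris/CHAPS/IGEPAL buffer with protease inhibitors) was exposed in triplicate for 3 h to fragment at 200 µM or to vehicle, then to Biotin-Ahx-Ub-VS at 0.5 µM final for 1 h. Labelled DUBs were enriched on NeutrAvidin, digested with LysC and trypsin, and analysed by diaPASEF LC-MS/MS. Spectronaut label-free quantities were normalised to the global median, and values are average log2 ratios of fragment over vehicle from an unpaired t-test. Only proteins with ≥2 unique peptides were used.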

USP46 = USP46 (UniProt P62068)
Procedure, shortened: as §1

USP47 = target: T2, USP47 (UniProt Q96K76)
T2 sequence (whole entry): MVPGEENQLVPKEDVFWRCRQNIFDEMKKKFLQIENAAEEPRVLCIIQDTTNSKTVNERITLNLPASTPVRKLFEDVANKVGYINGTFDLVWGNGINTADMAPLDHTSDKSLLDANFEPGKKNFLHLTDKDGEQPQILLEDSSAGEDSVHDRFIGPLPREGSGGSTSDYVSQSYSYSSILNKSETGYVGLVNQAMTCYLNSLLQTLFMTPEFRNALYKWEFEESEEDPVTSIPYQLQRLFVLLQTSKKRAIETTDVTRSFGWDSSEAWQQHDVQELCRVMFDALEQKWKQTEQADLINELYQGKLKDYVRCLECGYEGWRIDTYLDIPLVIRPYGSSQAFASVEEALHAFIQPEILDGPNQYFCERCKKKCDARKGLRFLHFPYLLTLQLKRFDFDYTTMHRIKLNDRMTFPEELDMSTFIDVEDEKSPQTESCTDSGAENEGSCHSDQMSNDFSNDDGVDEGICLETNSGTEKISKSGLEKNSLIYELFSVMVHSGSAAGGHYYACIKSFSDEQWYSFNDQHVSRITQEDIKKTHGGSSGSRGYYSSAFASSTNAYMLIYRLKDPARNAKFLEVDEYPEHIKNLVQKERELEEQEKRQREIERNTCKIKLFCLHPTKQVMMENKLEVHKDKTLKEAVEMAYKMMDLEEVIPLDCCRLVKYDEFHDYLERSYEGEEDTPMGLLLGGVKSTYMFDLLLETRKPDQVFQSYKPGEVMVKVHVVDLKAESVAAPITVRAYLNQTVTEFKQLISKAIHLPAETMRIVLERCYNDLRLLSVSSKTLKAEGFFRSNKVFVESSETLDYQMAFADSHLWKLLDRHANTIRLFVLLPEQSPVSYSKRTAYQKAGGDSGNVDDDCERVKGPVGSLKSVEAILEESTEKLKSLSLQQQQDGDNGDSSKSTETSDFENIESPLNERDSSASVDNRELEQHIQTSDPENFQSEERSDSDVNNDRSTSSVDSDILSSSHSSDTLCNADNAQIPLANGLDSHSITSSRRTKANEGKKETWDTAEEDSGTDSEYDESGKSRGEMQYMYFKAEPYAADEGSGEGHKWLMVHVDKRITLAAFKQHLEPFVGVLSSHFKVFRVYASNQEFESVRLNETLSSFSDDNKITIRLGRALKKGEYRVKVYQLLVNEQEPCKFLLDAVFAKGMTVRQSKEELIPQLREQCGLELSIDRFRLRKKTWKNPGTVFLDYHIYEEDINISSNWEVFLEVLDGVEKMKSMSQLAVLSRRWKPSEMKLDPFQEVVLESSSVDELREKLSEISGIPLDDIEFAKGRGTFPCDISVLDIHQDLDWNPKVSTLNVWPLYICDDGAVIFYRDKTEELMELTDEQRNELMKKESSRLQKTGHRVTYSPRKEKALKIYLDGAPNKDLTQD
Procedure, shortened: as §1

USP48 = target: T3, USP48 (UniProt Q86UV5)
T3 sequence (whole entry): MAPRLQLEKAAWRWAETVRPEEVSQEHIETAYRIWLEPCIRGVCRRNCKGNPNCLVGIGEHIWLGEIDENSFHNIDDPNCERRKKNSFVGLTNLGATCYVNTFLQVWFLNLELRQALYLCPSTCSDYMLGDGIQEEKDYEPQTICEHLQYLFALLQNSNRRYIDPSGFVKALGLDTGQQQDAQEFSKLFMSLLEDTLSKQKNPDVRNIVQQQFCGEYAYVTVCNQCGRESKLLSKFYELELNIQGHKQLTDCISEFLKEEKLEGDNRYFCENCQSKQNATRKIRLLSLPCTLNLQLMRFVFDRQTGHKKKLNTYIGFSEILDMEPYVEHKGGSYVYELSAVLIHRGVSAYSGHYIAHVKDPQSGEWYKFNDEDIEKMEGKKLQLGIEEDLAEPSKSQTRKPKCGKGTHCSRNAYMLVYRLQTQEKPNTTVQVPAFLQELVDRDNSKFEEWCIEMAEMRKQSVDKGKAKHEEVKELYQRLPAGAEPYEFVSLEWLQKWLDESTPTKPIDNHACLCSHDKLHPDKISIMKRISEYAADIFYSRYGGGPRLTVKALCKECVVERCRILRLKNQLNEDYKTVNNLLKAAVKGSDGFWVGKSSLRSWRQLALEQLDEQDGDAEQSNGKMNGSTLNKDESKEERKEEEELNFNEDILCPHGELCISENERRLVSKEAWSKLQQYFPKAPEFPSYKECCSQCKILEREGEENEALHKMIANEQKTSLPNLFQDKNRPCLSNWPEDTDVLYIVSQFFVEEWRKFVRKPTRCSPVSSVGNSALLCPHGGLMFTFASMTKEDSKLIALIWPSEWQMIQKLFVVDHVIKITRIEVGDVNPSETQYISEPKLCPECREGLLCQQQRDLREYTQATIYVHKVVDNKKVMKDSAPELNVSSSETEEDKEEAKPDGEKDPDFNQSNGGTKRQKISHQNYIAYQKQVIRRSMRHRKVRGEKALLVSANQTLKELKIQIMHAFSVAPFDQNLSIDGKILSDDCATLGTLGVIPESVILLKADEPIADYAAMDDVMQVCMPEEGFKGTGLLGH
Procedure, shortened: as §1

USP5 = target: T4, USP5 (UniProt P45974)
T4 sequence (whole entry): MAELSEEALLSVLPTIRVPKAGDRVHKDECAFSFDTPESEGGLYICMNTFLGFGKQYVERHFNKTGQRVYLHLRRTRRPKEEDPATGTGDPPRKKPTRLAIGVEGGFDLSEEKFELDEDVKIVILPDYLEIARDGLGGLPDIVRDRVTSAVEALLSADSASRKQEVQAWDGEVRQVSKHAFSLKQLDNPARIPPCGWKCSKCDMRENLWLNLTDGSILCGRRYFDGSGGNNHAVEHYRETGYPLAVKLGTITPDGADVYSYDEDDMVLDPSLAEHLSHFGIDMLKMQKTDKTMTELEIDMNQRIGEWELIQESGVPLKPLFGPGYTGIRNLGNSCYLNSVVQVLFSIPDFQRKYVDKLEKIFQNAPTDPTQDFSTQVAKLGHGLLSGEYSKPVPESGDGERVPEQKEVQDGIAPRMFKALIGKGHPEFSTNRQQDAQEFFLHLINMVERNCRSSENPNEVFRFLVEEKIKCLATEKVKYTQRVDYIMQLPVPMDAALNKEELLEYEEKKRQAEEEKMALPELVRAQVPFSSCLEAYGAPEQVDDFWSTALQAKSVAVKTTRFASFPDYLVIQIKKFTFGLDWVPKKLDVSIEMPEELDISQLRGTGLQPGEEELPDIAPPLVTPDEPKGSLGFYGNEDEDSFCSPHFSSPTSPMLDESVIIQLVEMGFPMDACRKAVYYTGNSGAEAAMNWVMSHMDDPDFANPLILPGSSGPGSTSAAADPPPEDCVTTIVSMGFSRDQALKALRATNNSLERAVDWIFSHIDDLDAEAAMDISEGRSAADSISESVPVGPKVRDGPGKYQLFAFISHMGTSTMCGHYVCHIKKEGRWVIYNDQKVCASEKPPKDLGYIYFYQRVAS
Procedure, shortened: as §1

USP54 = USP54 (UniProt Q70EL1)
Procedure, shortened: as §1

USP7 = USP7 (UniProt Q93009)
Procedure, shortened: as §1

USP8 = target: T5, USP8 (UniProt P40818)
T5 sequence (whole entry): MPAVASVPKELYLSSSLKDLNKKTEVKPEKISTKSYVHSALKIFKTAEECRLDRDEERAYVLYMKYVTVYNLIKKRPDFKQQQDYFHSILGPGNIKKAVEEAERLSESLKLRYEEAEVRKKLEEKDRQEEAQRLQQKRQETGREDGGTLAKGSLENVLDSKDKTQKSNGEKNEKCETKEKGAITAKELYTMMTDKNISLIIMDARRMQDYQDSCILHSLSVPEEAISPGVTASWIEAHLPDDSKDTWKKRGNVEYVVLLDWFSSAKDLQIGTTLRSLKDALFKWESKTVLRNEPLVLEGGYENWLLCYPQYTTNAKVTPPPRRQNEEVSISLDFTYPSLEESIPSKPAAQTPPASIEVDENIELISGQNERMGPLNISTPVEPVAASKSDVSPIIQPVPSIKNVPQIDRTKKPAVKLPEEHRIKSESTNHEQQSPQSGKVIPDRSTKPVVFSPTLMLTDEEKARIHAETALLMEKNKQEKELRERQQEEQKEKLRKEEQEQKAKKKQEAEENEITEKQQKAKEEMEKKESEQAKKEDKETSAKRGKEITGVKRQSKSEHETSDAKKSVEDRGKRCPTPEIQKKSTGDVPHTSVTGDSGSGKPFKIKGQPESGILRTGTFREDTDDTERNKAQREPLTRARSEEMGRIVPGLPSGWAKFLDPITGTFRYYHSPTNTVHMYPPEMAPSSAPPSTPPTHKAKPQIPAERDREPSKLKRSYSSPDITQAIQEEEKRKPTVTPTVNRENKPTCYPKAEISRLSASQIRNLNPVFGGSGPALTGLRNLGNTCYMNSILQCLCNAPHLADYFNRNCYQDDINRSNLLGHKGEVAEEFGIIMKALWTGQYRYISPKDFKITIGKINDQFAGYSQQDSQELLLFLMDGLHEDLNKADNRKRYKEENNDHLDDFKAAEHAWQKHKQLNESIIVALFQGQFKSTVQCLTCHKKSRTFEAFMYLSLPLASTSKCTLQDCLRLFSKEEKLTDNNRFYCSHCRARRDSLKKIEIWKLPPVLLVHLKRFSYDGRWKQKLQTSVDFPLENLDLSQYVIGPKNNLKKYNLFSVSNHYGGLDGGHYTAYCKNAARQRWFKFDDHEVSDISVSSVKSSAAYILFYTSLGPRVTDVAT
Procedure, shortened: as §1

USP9X = USP9X (UniProt Q93008)
Procedure, shortened: as §1

UniProt O00487 = target: UniProt O00487
Procedure, shortened: as §1

Measured: log2 ratio of Biotin-Ahx-Ub-VS probe labelling

Sequence of USP9X (Q93008 whole entry): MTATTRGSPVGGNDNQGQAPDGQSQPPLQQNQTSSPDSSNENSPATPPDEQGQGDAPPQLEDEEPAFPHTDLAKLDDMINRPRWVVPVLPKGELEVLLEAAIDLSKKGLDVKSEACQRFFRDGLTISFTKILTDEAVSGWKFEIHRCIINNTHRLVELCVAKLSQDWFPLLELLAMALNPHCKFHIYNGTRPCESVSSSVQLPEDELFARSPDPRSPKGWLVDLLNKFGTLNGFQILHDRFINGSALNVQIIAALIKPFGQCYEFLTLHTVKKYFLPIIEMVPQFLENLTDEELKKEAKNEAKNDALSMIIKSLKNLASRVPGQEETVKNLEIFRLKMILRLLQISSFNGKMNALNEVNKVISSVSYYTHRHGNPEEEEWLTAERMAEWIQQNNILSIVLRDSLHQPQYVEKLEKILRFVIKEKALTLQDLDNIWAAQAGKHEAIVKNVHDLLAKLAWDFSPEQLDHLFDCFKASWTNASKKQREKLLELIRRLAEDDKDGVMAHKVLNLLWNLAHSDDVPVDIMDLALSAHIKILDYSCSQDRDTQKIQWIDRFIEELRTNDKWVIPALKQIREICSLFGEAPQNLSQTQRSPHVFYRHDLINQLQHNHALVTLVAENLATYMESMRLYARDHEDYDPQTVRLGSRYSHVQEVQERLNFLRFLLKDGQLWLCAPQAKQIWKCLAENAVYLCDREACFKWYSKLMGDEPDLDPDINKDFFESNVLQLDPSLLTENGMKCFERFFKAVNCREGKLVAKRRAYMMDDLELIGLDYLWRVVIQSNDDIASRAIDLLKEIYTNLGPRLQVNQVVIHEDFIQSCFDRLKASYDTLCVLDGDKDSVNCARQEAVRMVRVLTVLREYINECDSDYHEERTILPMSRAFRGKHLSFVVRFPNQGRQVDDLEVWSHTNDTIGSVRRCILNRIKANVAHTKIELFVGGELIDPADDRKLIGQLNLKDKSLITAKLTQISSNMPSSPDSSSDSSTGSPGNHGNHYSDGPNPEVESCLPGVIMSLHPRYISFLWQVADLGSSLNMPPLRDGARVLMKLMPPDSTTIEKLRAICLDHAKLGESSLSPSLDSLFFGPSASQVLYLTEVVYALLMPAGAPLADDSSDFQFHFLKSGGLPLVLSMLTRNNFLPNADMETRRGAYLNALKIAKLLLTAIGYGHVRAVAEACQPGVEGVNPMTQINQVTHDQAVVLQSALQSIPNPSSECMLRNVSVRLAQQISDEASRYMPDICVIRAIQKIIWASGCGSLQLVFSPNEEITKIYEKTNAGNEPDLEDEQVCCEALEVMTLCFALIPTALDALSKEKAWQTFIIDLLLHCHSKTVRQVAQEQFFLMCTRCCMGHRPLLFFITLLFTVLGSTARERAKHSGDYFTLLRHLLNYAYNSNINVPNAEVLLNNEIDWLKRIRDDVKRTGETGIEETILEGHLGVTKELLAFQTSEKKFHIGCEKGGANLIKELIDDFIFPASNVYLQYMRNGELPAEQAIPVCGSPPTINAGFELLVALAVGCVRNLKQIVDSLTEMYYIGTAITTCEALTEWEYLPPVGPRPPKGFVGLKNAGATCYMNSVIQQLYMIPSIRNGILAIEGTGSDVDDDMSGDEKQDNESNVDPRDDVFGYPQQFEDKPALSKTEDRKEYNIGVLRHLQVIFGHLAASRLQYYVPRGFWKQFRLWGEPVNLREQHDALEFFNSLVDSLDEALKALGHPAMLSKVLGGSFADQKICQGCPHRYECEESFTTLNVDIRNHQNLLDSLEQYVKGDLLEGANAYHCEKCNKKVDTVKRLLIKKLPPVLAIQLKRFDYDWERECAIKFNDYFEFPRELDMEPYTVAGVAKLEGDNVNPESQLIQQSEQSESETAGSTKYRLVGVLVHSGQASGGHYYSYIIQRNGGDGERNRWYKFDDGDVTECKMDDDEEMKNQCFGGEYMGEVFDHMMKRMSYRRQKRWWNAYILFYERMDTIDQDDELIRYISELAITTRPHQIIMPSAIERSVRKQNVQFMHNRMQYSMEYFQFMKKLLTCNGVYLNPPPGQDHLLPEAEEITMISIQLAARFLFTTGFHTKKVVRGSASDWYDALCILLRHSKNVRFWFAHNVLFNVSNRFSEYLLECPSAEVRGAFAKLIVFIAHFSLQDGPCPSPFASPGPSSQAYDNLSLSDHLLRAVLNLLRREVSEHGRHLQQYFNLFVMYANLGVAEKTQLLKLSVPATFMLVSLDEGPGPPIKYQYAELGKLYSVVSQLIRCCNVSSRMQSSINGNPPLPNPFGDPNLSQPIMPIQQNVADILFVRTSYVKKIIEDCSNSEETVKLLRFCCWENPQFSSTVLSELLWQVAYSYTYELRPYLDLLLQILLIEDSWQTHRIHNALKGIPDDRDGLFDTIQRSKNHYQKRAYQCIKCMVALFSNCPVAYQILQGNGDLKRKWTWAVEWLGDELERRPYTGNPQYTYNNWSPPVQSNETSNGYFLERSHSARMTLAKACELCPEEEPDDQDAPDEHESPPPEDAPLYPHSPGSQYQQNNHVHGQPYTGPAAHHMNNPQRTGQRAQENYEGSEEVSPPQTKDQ
Sequence of UniProt O00487 (O00487 whole entry): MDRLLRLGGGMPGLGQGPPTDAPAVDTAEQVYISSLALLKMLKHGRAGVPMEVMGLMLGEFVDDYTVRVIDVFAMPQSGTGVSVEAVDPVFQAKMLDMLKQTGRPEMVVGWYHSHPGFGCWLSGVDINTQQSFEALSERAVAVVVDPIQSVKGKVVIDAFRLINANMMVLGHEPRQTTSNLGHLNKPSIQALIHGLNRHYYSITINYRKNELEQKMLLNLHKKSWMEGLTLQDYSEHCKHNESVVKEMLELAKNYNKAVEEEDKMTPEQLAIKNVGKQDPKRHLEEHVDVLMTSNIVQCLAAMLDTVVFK
Sequence of USP46 (P62068 whole entry): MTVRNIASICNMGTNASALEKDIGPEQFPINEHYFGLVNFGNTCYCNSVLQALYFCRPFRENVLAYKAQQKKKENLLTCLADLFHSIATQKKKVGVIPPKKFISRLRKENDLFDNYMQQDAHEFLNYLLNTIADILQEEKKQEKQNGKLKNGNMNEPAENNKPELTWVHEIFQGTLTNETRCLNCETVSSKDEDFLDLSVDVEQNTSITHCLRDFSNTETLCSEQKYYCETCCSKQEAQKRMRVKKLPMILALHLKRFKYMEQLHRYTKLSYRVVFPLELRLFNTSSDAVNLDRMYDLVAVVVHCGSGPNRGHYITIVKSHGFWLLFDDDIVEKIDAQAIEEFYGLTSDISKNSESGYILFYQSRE
Sequence of USP7 (Q93009 whole entry, looked up): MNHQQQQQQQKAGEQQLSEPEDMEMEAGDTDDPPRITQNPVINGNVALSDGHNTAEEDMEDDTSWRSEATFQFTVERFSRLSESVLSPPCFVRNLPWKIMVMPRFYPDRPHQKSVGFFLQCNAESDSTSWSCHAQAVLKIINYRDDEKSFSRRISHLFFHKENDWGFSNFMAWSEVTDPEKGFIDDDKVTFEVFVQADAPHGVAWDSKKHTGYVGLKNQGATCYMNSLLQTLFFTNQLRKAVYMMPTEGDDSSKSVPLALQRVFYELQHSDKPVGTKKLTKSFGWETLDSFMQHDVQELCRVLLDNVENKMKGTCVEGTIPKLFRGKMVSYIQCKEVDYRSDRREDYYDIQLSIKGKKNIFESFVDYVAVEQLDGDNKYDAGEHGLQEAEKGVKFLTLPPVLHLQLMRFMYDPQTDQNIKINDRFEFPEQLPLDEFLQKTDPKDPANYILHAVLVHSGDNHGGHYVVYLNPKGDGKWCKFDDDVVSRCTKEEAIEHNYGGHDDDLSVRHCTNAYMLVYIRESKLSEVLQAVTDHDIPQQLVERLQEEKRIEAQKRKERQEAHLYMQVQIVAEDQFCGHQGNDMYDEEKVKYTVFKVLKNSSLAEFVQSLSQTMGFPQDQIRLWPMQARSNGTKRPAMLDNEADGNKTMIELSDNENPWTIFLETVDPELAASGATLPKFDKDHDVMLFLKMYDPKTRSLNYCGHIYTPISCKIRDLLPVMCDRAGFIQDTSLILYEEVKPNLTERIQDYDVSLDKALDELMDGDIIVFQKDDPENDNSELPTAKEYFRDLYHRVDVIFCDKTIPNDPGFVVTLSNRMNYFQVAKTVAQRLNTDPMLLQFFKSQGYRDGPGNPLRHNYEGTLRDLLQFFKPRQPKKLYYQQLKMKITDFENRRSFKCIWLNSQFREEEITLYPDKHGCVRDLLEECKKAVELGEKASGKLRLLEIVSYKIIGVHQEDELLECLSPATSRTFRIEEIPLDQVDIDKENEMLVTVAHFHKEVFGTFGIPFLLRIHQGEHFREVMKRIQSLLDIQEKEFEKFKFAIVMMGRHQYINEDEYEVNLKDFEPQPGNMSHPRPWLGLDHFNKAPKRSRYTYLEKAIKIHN

Cc1cc(C(=O)NC2CCN(C(=O)CCl)CC2)no1
inactive: USP42 -0.284 | USP46 -0.048 | USP47 -0.0545 | USP48 -0.0815 | USP5 0.0506 | USP54 -0.176 | USP7 -0.222 | USP8 -0.0431 | USP9X -0.158 | UniProt O00487 -0.138

Cc1ccc2nnc(CNC(=O)CCl)n2c1
inactive: USP42 0.336 | USP46 -0.000756 | USP47 0.13 | USP48 -0.0762 | USP5 0.114 | USP54 0.357 | USP7 0.0284 | USP8 0.28 | USP9X 0.0675 | UniProt O00487 -0.0931
